# Hit rate of the full screen: of about 16,000 compounds, about 5,800 (36%) were called active. Inconclusive results (about 23%) are left out. The list shows a part of the results. A number with no mark means an inactive call. Calls follow the shape of the dose curve; as a rule, active = well fitted curve in the direction sought with a large enough effect; inconclusive = small, poorly fitted or top-dose-only effect, or effect the other way; inactive = no such curve, though single readings can be large or run the other way.
# Target: Cytochrome P450 2C19 (Homo sapiens) (UniProt P33261)
# Assay: Cytochrome panel assay with activity outcomes
# Details: recombinant CYP, pro-luciferin dealkylation, luminescence, p450-cyp2c19; series mostly up to 57.1 µM
# % is scaled to controls: 0 for no effect and ±100 for the full control effect.
# Sequence of Cytochrome P450 2C19 (Homo sapiens) (P33261 whole entry, looked up): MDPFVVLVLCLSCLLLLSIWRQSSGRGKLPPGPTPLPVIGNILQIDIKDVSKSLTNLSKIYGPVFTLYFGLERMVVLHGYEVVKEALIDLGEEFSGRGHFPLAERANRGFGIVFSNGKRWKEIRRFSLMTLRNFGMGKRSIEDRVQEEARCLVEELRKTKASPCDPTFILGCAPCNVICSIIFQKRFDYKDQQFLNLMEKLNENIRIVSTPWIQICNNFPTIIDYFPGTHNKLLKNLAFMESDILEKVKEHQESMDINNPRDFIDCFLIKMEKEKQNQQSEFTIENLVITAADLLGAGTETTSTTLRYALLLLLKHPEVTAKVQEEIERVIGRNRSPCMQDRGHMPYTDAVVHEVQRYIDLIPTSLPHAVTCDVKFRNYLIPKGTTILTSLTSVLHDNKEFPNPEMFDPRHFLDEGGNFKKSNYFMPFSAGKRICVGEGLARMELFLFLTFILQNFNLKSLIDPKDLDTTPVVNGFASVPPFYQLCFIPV
Structure (SMILES),AC50,"activity, negative = inhibition"
Cc1cccc(CNc2ncncc2-c2ccc3c(c2)OCO3)c1,0.501 µM (active),–
CC(C)NC(=O)N1CC[C@@]2(CCCN(C(=O)c3csnn3)C2)C1,inactive,–
O=C(O)c1ccc(SSc2ccc(C(=O)O)cn2)nc1,2.51 µM (active),–
COc1ccc(/C=N/NC(=O)c2ccn[nH]2)cc1COc1ccc(F)cc1,3.55 µM (active),–
O=c1cnc2cnc(N3CCOCC3)nc2n1Cc1ccc(F)cc1,3.98 µM (active),–
Cc1n[nH]c(=O)[nH]c1=O,–,13.1% [at 25.6 µM]
CCN1C(=O)C=CC1=O,inactive,–
CC(C)(C)Cn1nc(-c2ccc(Cl)cc2)c2c(N)ncnc21,inactive,–
COc1ccc(-n2c(=O)c(-c3cccs3)nc3cncnc32)cc1,15.8 µM (active),–
NS(=O)(=O)c1ccc(N=C2C(=O)Nc3ccccc32)cc1,–,-2.67% [at 11.4 µM]
Cc1cc(C)n(C(=O)c2cc3ccccc3c(=O)o2)n1,1.58 µM (active),–
COCC(=O)N1CCC2(CC1)CN(C(c1ccccc1)c1ccccc1)C2,inactive,–
CC12CCC(C(=O)O)(C/C1=N\O)C2(C)C (stereo not drawn),inactive,–
CC(C)(S)[C@H](N)C(=O)O,–,4.04% [at 11.4 µM]
Cc1cc(OC(=O)c2ccc(Cl)cc2)cc(=O)n1C,inactive,–
O=C(Nc1ccc(Cl)cc1Cl)c1cccc(N2C(=O)C=CC2=O)c1,3.98 µM (active),–
c1ccc(CNc2ccnc(-c3ccoc3)n2)cc1,3.98 µM (active),–
N/C(=N\OC(=O)c1cc(-c2ccccc2)nc2ccccc12)c1ccc(Cl)cc1,7.94 µM (active),–
C[C@@H](C(=O)O)c1ccc(C(=O)c2ccccc2)s1,3.98 µM (active),–
COc1ccc(NC(=O)N2CC3(CCN(C(=O)c4csnn4)CC3)C2)cc1,inactive,–
CCC1(c2ccccc2)C(=O)NCNC1=O,inactive,–
CC1=C(C(=O)Nc2cccnc2)C(c2cccnc2)n2nc(-c3cccs3)nc2N1 (stereo not drawn),11.2 µM (active),–
CCN1C(=O)[C@H]2[C@H]3[C@H](O)[C@H](O)C/C(=N/NC(=O)OCc4ccccc4)[C@H]3CC[C@@H]2C1=O,–,-7.17% [at 11.4 µM]
CNC(=S)Nc1ccc(Nc2ccccc2)cc1,5.62 µM (active),–
O=C(O)CCc1ccc(-c2ccc(Cl)cc2)n1CCC(=O)O,inactive,–
COCCNc1cc(-c2ccccc2C)ncn1,15.8 µM (active),–

Structure (SMILES),AC50,"activity, negative = inhibition"
O=C(Nc1ccc2c(c1)nc1n2CCN(C2CCCCC2)C1)NC1CCCCC1,14.1 µM (active),–
CN(C)c1ncc2nc(-c3cccs3)c(=O)n(C[C@H]3CCCO3)c2n1,inactive,–
Cc1cccc(C)c1NC(=O)/C(C#N)=C/c1cccs1,4.47 µM (active),–
CC(C)NC(=O)N1CC2(CCN(C(=O)c3cc(C(F)(F)F)cc(C(F)(F)F)c3)CC2)C1,inactive,–
O=[N+]([O-])c1ccc2c(c1)Cc1cc(N=Cc3ccc4c(c3)OCO4)ccc1-2,–,-19.5% [at 11.4 µM]
O=C1c2c(O)cc(O)cc2O[C@@H](c2ccc(O)c(O)c2)[C@H]1O,inactive,–
O=C(NCCNC[C@@H](O)COc1ccc(O)cc1)N1CCOCC1,inactive,–
C1COC(NC(C2CC2)C2CC2)=N1,inactive,–
C/C(=C\C(=O)c1ccc(Cl)cc1)NCc1ccc2c(c1)OCO2,2.51 µM (active),–
CC(=O)c1ccc(S(=O)(=O)NC(=O)NC2CCCCC2)cc1,inactive,–
COc1ccc(Oc2ncc3ncc(=O)n(C[C@H]4CCCO4)c3n2)cc1,inactive,–
c1ccc2c(CSc3nnc(-c4ccncc4)o3)cccc2c1,0.282 µM (active),–
Cc1ccc(-c2nn(C)c(=O)c3ccccc23)cc1CNC(=O)Cn1nc(-c2ccccc2)c2ccccc2c1=O,7.94 µM (active),–
FC(F)(F)c1nc(-c2ccncc2)ncc1-c1nnnn1-c1ccccc1,0.0224 µM (active),–
COc1cc(C)ccc1OCCCOc1ccccc1Cl,1.12 µM (active),–
N[C@@H](C(=O)O)c1ccc(O)c(C(=O)O)c1,inactive,–
O=C(CSCc1cccc(Cl)c1)N/N=C/c1ccc(OCC(=O)N2CCCCC2)cc1,3.16 µM (active),–
O=C(C/C=N/OCc1ccc(F)cc1Cl)c1cnc(-c2ccccc2)s1,1.26 µM (active),–
O=C(NCc1cccs1)C1CCN(S(=O)(=O)c2cccc3nsnc23)CC1,inactive,–
CCN1C(=O)C(CC(=O)Nc2ccc(OC)cc2)N(Cc2cccs2)C1=S (stereo not drawn),0.355 µM (active),–
COc1ccc(-n2c(=O)c(C)nc3cncnc32)cc1,inactive,–
NC(N)=N[C@@H]1C(O)[C@H](N=C(N)N)[C@@H](O)C(O)[C@H]1O (stereo partly drawn),–,12.7% [at 11.4 µM]
COc1cccc(OC)c1OCCCN1CCOCC1,inactive,–
CC(=O)OCC(=O)[C@]12OC(C)(C)O[C@@H]1C[C@H]1[C@H]3CC=C4C[C@@H](O)CC[C@]4(C)[C@H]3CC[C@]12C,–,4.13% [at 11.4 µM]
O=C(c1cccc(C(F)(F)F)c1)N1CCC(O)(CS(=O)(=O)Cc2ccccc2)CC1,22.4 µM (active),–
CCn1nc2cc(C(=O)NCC34CC5CC(CC(C5)C3)C4)ccc2c1OC,22.4 µM (active),–

Structure (SMILES),AC50,"activity, negative = inhibition"
C/C(=C\C1CCCCC1)C(NC(=O)c1ccc(C(F)(F)F)cc1)c1ccc(-c2ccccc2)cc1 (stereo not drawn),inactive,–
COc1ccc(-c2cc(C(F)(F)F)nc(N3CCN(C)CC3)n2)cc1OC,inactive,–
N[C@@H]1CONC1=O,inactive,–
CCN(c1ccccc1)S(=O)(=O)c1ccc(NC(=S)NC(=O)c2ccc(Br)o2)cc1,8.91 µM (active),–
CO[C@]1(NC(=O)CSCC#N)C(=O)N2C(C(=O)O)=C(CSc3nnnn3C)CS[C@H]21,inactive,–
COC(=O)c1ccc(CSc2nc3cc(Cl)ccc3s2)o1,3.16 µM (active),–
CN(C)CCOC(=O)[C@@H](c1ccccc1)C1(O)CCCC1,inactive,–
O=C(O)c1ccccc1Nc1cccc(OCc2ccc3ccccc3n2)c1,5.01 µM (active),–
FC(F)(F)c1ccccc1-c1nccc(NCc2cccs2)n1,2 µM (active),–
Cc1nc(SCC(=O)c2ccc(F)cc2)c([N+](=O)[O-])[nH]1,8.91 µM (active),–
Nc1nonc1-c1noc(CCCN2C(=O)c3ccccc3C2=O)n1,3.98 µM (active),–
Cn1c(=S)c2[nH]c(SCCN3CCCC3)nc2n(C)c1=O,–,57% [at 11.4 µM]
Cn1cc[nH]c1=S,inactive,–
COC(=O)[C@H](C)NC(=O)[C@@H](C)CO,–,35.5% [at 11.4 µM]
COc1ccc(S(=O)(=O)N2CCN(CC(=O)Nc3cc(OC)cc(OC)c3)CC2)cc1,14.1 µM (active),–
N#Cc1ccc(CN2CC3(CCN(C(=O)c4cccc(F)c4)CC3)C2)cc1,2 µM (active),–
CC(C)N=C(N)/N=C(\N)Nc1ccc(Cl)cc1,inactive,–
O=C(NCC1CCCO1)c1onc(CSc2ccccc2F)c1C(=O)O (stereo not drawn),inactive,–
Cc1noc(C)c1C(=O)N1CCC2(CCCN(Cc3nccs3)C2)CC1,inactive,–
NC(=O)N[C@H]1NC(=O)NC1=O,inactive,–
CN(C)c1ncc2nc(CCc3ccccc3)c(=O)n(C3CC3)c2n1,15.8 µM (active),–
COc1ccc2[nH]cc(CCNc3nc(-c4ccc(N(C)C)cc4)nc4ccccc34)c2c1,7.94 µM (active),–
COC(=O)c1ccc(NC(=O)c2cc3sccc3n2C)cc1,7.94 µM (active),–
Cc1cccc([C@@H]2CN(C)CCc3c2cc(O)c(O)c3Cl)c1,inactive,–
O=C1OCCC1Sc1nnc(-c2ccc(O)cc2)o1 (stereo not drawn),10 µM (active),–
COc1cccc2cc(C(=O)CC3(O)C(=O)N(Cc4ccccc4)c4ccccc43)c(=O)oc12 (stereo not drawn),25.1 µM (active),–

Structure (SMILES),AC50,"activity, negative = inhibition"
Cc1nnc(NC(=O)c2cccc(NC(=O)C(C)C)c2)s1,inactive,–
CS(=O)(=O)N(CC(=O)Nc1cccc(F)c1)c1cccc([N+](=O)[O-])c1,7.94 µM (active),–
COC(=O)Nc1ccc2[nH]cc(CCNC(C)=O)c2c1,inactive,–
O=S(=O)(c1cccc(C(F)(F)F)c1)N1CCC(c2cc(-c3cccc4ccccc34)n[nH]2)CC1,7.08 µM (active),–
O=C1CN(C(=O)c2ccc(Br)o2)C(c2ccc(F)cc2)c2cc(Cl)ccc2N1 (stereo not drawn),7.94 µM (active),–
CC(C)Cn1c(C(C)C)nc([N+](=O)[O-])c1S(=O)(=O)c1ccc(F)cc1,5.01 µM (active),–
NNC(=O)c1nn(-c2ccc(Cl)cc2)ccc1=O,inactive,–
CSC(=NC#N)N1CCN(c2ccc(Cl)cc2)CC1,0.708 µM (active),–
CN(C)CC/C=C1\c2ccccc2CSc2ccccc21,inactive,–
O=C(NCc1ccccc1Cl)C1CCN(S(=O)(=O)N2CCC3(CC2)OCCO3)CC1,22.4 µM (active),–
Cn1cccc1C(=O)N1CCC2(CC1)CCN(c1ncccn1)CC2,inactive,–
CC(C)NC(=O)c1ccccc1NC(=O)/C=C/c1ccc([N+](=O)[O-])cc1,inactive,–
Nc1cc(=O)[nH]c(N)n1,inactive,–
COc1cccc([C@@H]2Oc3ccc(OC)cc3/C(=N/OC[C@@H](C)[C@H](OCc3ccccc3)C(C)C)[C@@H]2O)c1,2 µM (active),–
Cc1ccc(Nc2c([N+](=O)[O-])ccc3c2=NC2(CCCCC2)N=3)cc1,2.82 µM (active),–
CN1CCN(c2cc(-c3ccc(N(C)C)cc3)ncn2)CC1,inactive,–
O=C(c1cccc(F)c1)N1CCC2(CCCN(Cc3cc(C(F)(F)F)cc(C(F)(F)F)c3)C2)CC1,inactive,–
CC(C)(C)CC(C)(C)c1ccc(OCOCCOCCO)c(Cc2cc(C(C)(C)CC(C)(C)C)cc(Cc3cc(C(C)(C)CC(C)(C)C)ccc3OCOCCOCCO)c2OCOCCOCCO)c1,–,-27.9% [at 25.6 µM]
O=C(c1ccc(F)cc1)C1CCN(CCCCc2ccccc2)CC1,inactive,–
O=C(N/N=C/C=C/c1ccc([N+](=O)[O-])cc1)c1cccs1,inactive,–
O=C(CSc1nnc2sc3ccccc3n12)NCc1ccco1,10 µM (active),–
COc1cccc(Cn2c(=O)c(-c3ccc(Cl)cc3)nc3cnc(N4CCN(C)CC4)nc32)c1,inactive,–
CCCCCN(CCCCC)C(=O)[C@H](CCC(=O)O)NC(=O)c1ccc(Cl)c(Cl)c1,inactive,–
COCC(=O)N1CCC[C@@]2(CCN(c3ncccn3)C2)C1,inactive,–
O=S(=O)(NCCCCCCc1ccccc1)c1cccc2c(Cl)cccc12,1 µM (active),–
